TDP1 cell noCPT – qHTS for Inhibitors of human tyrosyl-DNA phosphodiesterase 1 (TDP1): qHTS in cells in absence of CPT | DT40 Tdp1-/- hTDP1 cells, no CPT, ATP luminescence, 48 h | Potency, µM (series often up to 46.2 µM), without a hit: at the top dose activity change, negative = growth inhibition, actives largely listed as inhibitors | hit rate 15% among 420,000 | AID 686978, 2013; also: potency is read from the fitted curve at half-maximal effect; nearly all actives have a fitted effect of over 55% in size
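Compound effects on proliferation are scored in DT40 Tdp1-/-;hTDP1 cells in the absence of CPT. ATP levels (CellTiter-Glo luminescence) are recorded after a ≥48 hr, 37 °C incubation.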
DT40 TDP1 CPT – DT40-hTDP1 cell growth loss with CPT; chicken DT40 Tdp1-/-;hTDP1 cells + 20 nM CPT, ATP luminescence, 48 h; Potency, µM (titrated, usually from 46.2 µM), for the others: top-dose activity change, negative = growth inhibition, most hits filed as inhibitors; hit rate 12% among 420,000; AID 686979; also: potency is read from the fitted curve at half-maximal effect; nearly all actives have a fitted effect of over 55% in size
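Cell growth measured by CellTiter-Glo luminescence after a minimum 48 h, 37 C compound exposure with 20 nM CPT in Tdp1-knockout DT40 cells stably expressing hTDP1, seeded 400/well; qHTS titration format.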
IL1B secr inh – inhibitors of inflammasome signaling (IL-1 beta secretion). THP-1 LPS/ATP IL-1B secretion, AlphaLISA, 16 h; active compounds read low. activity change, % at 57.5 µM. hit rate 4.7% among 360,000. AID 743279; in the data active = activity change below about -50%; inconclusive = mostly about -30% to -49%
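Secreted IL-1B measured by AlphaLISA bead assay after 16 h compound exposure of THP-1 cells; compounds (final up to 57.5 uM) added 1 h before LPS (250 ng/mL) and ATP (1.25 mM) stimulation; lower signal means less secretion.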
HT1080-NT tox – kills 2HG-producing HT-1080-NT fibrosarcoma cells | HT-1080-NT fibrosarcoma viability, CellTiter-Glo ATP luminescence, 48 h | Potency, µM (titrated, usually from 46.1 µM), without a hit: top-dose activity, negative = less viability, most hits filed as cytotoxic | hit rate 1.6% among 360,000 | AID 686970;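 also: NT is the 2HG producing partner of a matched IDH1 knockdown line; potency is read from the fitted curve at half-maximal effect; 0% = DMSO-treated cells and -100% = media-only wells without cells; nearly all actives have a fitted effect of over 55% in size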
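Luminescent CellTiter-Glo readout after 48 hours of compound exposure at 37 degrees C defined viability of HT-1080-NT cells. Activity was normalized to DMSO wells and cell-free media wells; concentration-response curves were fitted and assigned curve classes.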
HT1080 IDH1KD tx – kills HT-1080 cells with IDH1 knockdown. Potency, µM (top dose mostly 46.1 µM), for inactives: top-dose activity, negative = toxicity, hits mostly cytotoxic. hit rate 2% among 360,000. HT-1080 IDH1 knockdown viability, ATP luminescence, 48 h. AID 686971;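 also: potency is read from the fitted curve at half-maximal effect; 0% = DMSO wells and -100% = cell-free medium wells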
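Using the IDH1-knockdown HT-1080 line run in the same batch and compound series as the NT line, viability after 48 h at 37 °C was determined by CellTiter-Glo luminescence and expressed as % activity.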
Active calls of the source: *; [ ] = dose if it differs, or a comment. In the library only some 19% were active in any assay of this set; here they are far more common. Unless noted, calls follow the shape of the dose curve; as a rule, active = well fitted curve in the direction sought with a large enough effect; inconclusive = small, poorly fitted or top-dose-only effect, or another doubt; inactive = no such curve, though single readings can be large; an effect the other way counts as inactive or inconclusive. Unless noted, % is scaled to controls: 0 for no effect and ±100 for the full control effect.

How did COc1ccc(S(=O)(=O)N(C)C)cc1NCC(=O)Nc1ccc(Br)c(C)c1 do in these assays?
TDP1 cell noCPT: 18µM*; DT40 TDP1 CPT: inconclusive; IL1B secr inh: 2; HT1080-NT tox: -29%; HT1080 IDH1KD tx: -29%

How did Cc1ccc2[nH]c(=O)c3cc(C(=O)N(CCCOC(C)C)Cc4ccco4)sc3c2c1 do in these assays?
TDP1 cell noCPT: 12µM*; DT40 TDP1 CPT: 23µM*; IL1B secr inh: 22; HT1080-NT tox: -27%; HT1080 IDH1KD tx: inconclusive

How did Cc1c(NS(=O)(=O)c2cccc(C(=O)NCc3cccc(Cl)c3)c2)c(=O)n(-c2ccccc2)n1C do in these assays?
TDP1 cell noCPT: 0%; DT40 TDP1 CPT: 4%; IL1B secr inh: 1; HT1080-NT tox: 6%; HT1080 IDH1KD tx: 8%

What do the screens show for `O=C(Nc1ccc2ccccc2c1)c1ccccc1O`?
TDP1 cell noCPT: 10µM*; DT40 TDP1 CPT: 13µM*; IL1B secr inh: -69*; HT1080-NT tox: 15µM*; HT1080 IDH1KD tx: 23µM*

How did Cc1cccnc1NC1CCCCC1 do in these assays?
TDP1 cell noCPT: 2%; DT40 TDP1 CPT: -4%; IL1B secr inh: -12; HT1080-NT tox: -6%; HT1080 IDH1KD tx: -4%

How did CCc1nn2c(=O)cc(COC(=O)c3ccccc3NC(=O)C3CCCCC3)nc2s1 do in these assays?
TDP1 cell noCPT: -26%; DT40 TDP1 CPT: 6%

What do the screens show for `COc1ccc(OC)c(/C=C/c2c3ccccc3cc[n+]2C)c1`?
TDP1 cell noCPT: 1.4µM*; DT40 TDP1 CPT: 2.2µM*

Results for O=C(N/N=C/c1cn(CCOc2ccccc2)c2ccccc12)c1ccncc1 ?
TDP1 cell noCPT: -7%; DT40 TDP1 CPT: 1%; IL1B secr inh: 14; HT1080-NT tox: 11%; HT1080 IDH1KD tx: 1%

Results for COc1ccccc1-c1nc2ccccc2nc1-c1ccccc1 ?
TDP1 cell noCPT: inconclusive; DT40 TDP1 CPT: 18µM*; IL1B secr inh: 17; HT1080-NT tox: -1%; HT1080 IDH1KD tx: -1%

What do the screens show for `O=C1OCCC1Sc1nnc(-c2ccccc2Br)n1Cc1ccccc1` (stereo not drawn)?
TDP1 cell noCPT: 0%; DT40 TDP1 CPT: -1%; IL1B secr inh: -54*; HT1080-NT tox: 13%; HT1080 IDH1KD tx: 18%

How did CCN1CCN(S(=O)(=O)c2ccc(F)c(C(=O)Nc3c(F)cc(F)cc3Br)c2)CC1 do in these assays?
TDP1 cell noCPT: 2%; DT40 TDP1 CPT: -16%; IL1B secr inh: 0; HT1080-NT tox: 7%; HT1080 IDH1KD tx: 4%

How did COc1ccc(-n2nnnc2C2CCN(S(=O)(=O)c3cccc(C(F)(F)F)c3)CC2)cc1 do in these assays?
TDP1 cell noCPT: -14%; DT40 TDP1 CPT: -19%

How did Cc1ccc(-c2nnn(CC(=O)N3CCN(c4nc5ccccc5s4)CC3)n2)cc1 do in these assays?
TDP1 cell noCPT: -17%; DT40 TDP1 CPT: -23%; IL1B secr inh: -9; HT1080-NT tox: 14%; HT1080 IDH1KD tx: 24%

How did Cc1nc2cccnc2n1-c1cccc(C(=O)NCCc2ccc(S(N)(=O)=O)cc2)c1 do in these assays?
TDP1 cell noCPT: -6%; DT40 TDP1 CPT: -3%

How did O=C(Cn1cnc2c(NCc3ccccc3)ncnc21)NCC1CCCO1 (stereo not drawn) do in these assays?
TDP1 cell noCPT: -18%; DT40 TDP1 CPT: -18%; IL1B secr inh: 24; HT1080-NT tox: 5%; HT1080 IDH1KD tx: 5%

Results for COc1cc(-c2cc3nc(NCCN(C)C)ccn3n2)cc(OC)c1OC ?
TDP1 cell noCPT: -21%; DT40 TDP1 CPT: -19%; IL1B secr inh: -9; HT1080-NT tox: -3%; HT1080 IDH1KD tx: -4%

How did O=C1CCC(C(=O)N2CCc3ccccc3C2)CN1CCCN1CCOCC1 (stereo not drawn) do in these assays?
TDP1 cell noCPT: -2%; DT40 TDP1 CPT: 14%; IL1B secr inh: 0; HT1080-NT tox: 3%; HT1080 IDH1KD tx: 2%

Results for CCOC(=O)C1(Cc2ccccc2C(F)(F)F)CCN(C2CCN(C(C)=O)CC2)CC1 ?
TDP1 cell noCPT: -27%; DT40 TDP1 CPT: 3%; IL1B secr inh: 2; HT1080-NT tox: -20%; HT1080 IDH1KD tx: 0%

How did Cc1cccc(C(=O)N2CCC(=O)N([C@H](COCc3cccc(Cl)c3)Cc3ccccc3)CC2)c1 do in these assays?
TDP1 cell noCPT: 18µM*; DT40 TDP1 CPT: 23µM*; IL1B secr inh: -11; HT1080-NT tox: inconclusive; HT1080 IDH1KD tx: inconclusive

What do the screens show for `Cc1cc(C(F)(F)F)c(C#N)c(SCC(=O)Nc2nc3cc(Br)ccc3s2)n1`?
TDP1 cell noCPT: -26%; DT40 TDP1 CPT: 4%; IL1B secr inh: -146*; HT1080-NT tox: -10%; HT1080 IDH1KD tx: -7%

How did CCN(CC)S(=O)(=O)c1cc(NC(=O)c2ccc(Br)s2)ccc1C do in these assays?
TDP1 cell noCPT: 16µM*; DT40 TDP1 CPT: inconclusive; IL1B secr inh: 0; HT1080-NT tox: -16%; HT1080 IDH1KD tx: inconclusive

What do the screens show for `Cc1cc([N+](=O)[O-])ccc1-c1ccc(C2Nc3ccccc3C(=O)N2O)o1` (stereo not drawn)?
TDP1 cell noCPT: 23µM*; DT40 TDP1 CPT: 23µM*; IL1B secr inh: 58; HT1080-NT tox: inconclusive; HT1080 IDH1KD tx: 7.1µM*

Results for O=C(c1ccc(N2CCCC2=O)cc1)N1CCN(c2cccc(C(F)(F)F)c2)CC1 ?
TDP1 cell noCPT: 23µM*; DT40 TDP1 CPT: 16µM*; IL1B secr inh: inconclusive; HT1080-NT tox: -1%; HT1080 IDH1KD tx: -5%

How did OCCC#Cc1c(-c2ccsc2)sc2ccccc12 do in these assays?
TDP1 cell noCPT: -26%; DT40 TDP1 CPT: -14%; IL1B secr inh: 3; HT1080-NT tox: -9%; HT1080 IDH1KD tx: 2%

Results for CC(=O)Nc1ccc(NC(=O)C2c3ccccc3Oc3ccccc32)cc1 ?
TDP1 cell noCPT: -2%; DT40 TDP1 CPT: 14%; IL1B secr inh: -3; HT1080-NT tox: 11%; HT1080 IDH1KD tx: 6%

What do the screens show for `COc1ccc(CCNc2ncnc3c2nnn3C)cc1`?
TDP1 cell noCPT: 21µM*; DT40 TDP1 CPT: 16µM*

Results for OCc1nc2ccccc2n1CCCCOc1ccccc1 ?
TDP1 cell noCPT: inconclusive; DT40 TDP1 CPT: inconclusive; IL1B secr inh: -12; HT1080-NT tox: -11%; HT1080 IDH1KD tx: -14%

Results for Cc1ccc(-c2nnn(CC(=O)N(c3ccccc3F)C(C(=O)NC3CCCC3)c3ccco3)n2)o1 (stereo not drawn) ?
TDP1 cell noCPT: 16µM*; DT40 TDP1 CPT: 29µM*; IL1B secr inh: -11; HT1080-NT tox: 0%; HT1080 IDH1KD tx: -18%

Source: PubChem (National Center for Advancing Translational Sciences (NCATS))
